# Experimental data taken from PubChem BioAssay (NCATS).
# Results filed as inconclusive are left out. Activity calls are given as the source filed them. Calls follow the shape of the dose curve; as a rule, active = well fitted curve in the direction sought with a large enough effect in the signal ratio, with a control signal flat (not every such curve was filed as active); inconclusive = small, poorly fitted or top-dose-only effect, or effect the other way, or a change in a side signal; inactive = no such curve, though single readings can be large or run the other way; the % refers to the signal ratio.
# Target: Tyrosine-protein phosphatase non-receptor type substrate 1 (Homo sapiens) + Leukocyte surface antigen CD47 (Homo sapiens) (UniProt P78324+Q08722)
# Experiment: CD47-SIRPalpha protein protein interaction - LANCE assay qHTS validation (AID 1347057); also: 0% is about no effect
# Details: Recombinant CD47-His / biotin-SIRPalpha, TR-FRET ratio; series mostly up to 38.3 µM; activity change, negative = inhibition: at the top concentration
# Summary of the method: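 Inhibition of soluble CD47/SIRPalpha ectodomain association by titrated compounds, measured as 665/615 nm time-resolved FRET ratio after sequential 30 min room-temperature incubations.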
# Tyrosine-protein phosphatase non-receptor type substrate 1 (Homo sapiens) + Leukocyte surface antigen CD47 (Homo sapiens), sequence (P78324 whole entry, looked up): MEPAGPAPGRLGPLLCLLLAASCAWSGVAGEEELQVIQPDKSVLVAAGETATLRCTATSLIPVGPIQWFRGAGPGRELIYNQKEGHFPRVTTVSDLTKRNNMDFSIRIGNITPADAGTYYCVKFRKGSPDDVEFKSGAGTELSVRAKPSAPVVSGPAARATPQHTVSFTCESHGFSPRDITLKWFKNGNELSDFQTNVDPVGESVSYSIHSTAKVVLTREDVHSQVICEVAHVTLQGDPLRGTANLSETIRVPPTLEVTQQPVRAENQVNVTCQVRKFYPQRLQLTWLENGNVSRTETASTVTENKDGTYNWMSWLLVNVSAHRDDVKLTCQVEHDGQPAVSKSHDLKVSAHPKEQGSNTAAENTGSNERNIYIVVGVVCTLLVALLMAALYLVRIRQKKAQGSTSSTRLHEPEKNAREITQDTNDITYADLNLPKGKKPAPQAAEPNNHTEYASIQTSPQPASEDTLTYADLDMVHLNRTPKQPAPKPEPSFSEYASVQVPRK
# Tyrosine-protein phosphatase non-receptor type substrate 1 (Homo sapiens) + Leukocyte surface antigen CD47 (Homo sapiens), sequence (Q08722 whole entry, looked up): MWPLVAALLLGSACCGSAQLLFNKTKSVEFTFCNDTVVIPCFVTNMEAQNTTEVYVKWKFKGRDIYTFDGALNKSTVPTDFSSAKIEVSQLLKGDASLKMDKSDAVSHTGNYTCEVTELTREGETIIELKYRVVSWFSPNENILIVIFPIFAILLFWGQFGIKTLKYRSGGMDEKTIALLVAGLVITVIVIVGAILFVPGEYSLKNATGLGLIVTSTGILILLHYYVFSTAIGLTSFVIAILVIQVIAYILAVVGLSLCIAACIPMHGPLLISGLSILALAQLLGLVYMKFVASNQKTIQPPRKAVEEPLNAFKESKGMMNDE
row,SMILES,"activity change, negative = inhibition"
1,Cc1cc(NC(=O)Nc2ccc3c(ccn3C)c2)sn1,3.19% (inactive)
2,CC(C)(C=O)Cc1cc(C(C)(C)C)c(O)c(C(C)(C)C)c1,0.879% (inactive)
3,NC(=O)C(=O)O,2.77% (inactive)
4,O=C(O)CC1CCCc2ccccc2C1O (stereo not drawn),-0.317% (inactive)
5,Nc1nc(Nc2ccccc2)nc2c1ncn2[C@@H]1O[C@H](CO)[C@@H](O)[C@H]1O,1.14% (inactive)
6,NCCCS(=O)(=O)O,-0.264% (inactive)
7,CCCN(CC1CC1)c1nc(C)nc(Nc2c(Cl)cc(Cl)cc2Cl)c1Cl,-0.185% (inactive)
8,O=C1NC(=O)/C(=C/c2ccc(-c3ccc(F)cc3O)o2)S1,-0.572% (inactive)
9,O=C(c1ccc(OCCCc2cnc[nH]2)cc1)C1CC1,-0.528% (inactive)
10,Nc1nc(SCc2ccc([N+](=O)[O-])cc2)c2ncn([C@@H]3O[C@H](CO)[C@@H](O)[C@H]3O)c2n1,0.127% (inactive)
11,c1cnc2c(c1)ccc1cccnc12,2.2% (inactive)
12,CC(C)NC[C@@H](O)c1ccc(O)c(O)c1,0.843% (inactive)
13,O=c1[nH]c2cc([N+](=O)[O-])c([N+](=O)[O-])cc2[nH]c1=O,1.04% (inactive)
14,CC(=O)N[C@H](C(=O)O)C(C)(C)SN=O,0.528% (inactive)
15,CC[C@@H](C)[C@H]1O[C@]2(CC[C@H]1C)C[C@@H]1C[C@@H](CC=C(C)[C@@H](O[C@H]3C[C@H](OC)[C@@H](O[C@H]4C[C@H](OC)[C@@H](O)[C@H](C)O4)[C@H](C)O3)[C@@H](C)C=CC=C3CO[C@@H]4[C@H](O)C(C)=C[C@@H](C(=O)O1)[C@]34O)O2,1.63% (inactive)
16,Clc1ccc(N2CCN(Cc3c[nH]c4ncccc34)CC2)cc1,-0.132% (inactive)
17,COc1cc(SC)ccc1C(=O)N1CCC(Cc2ccccc2)CC1,-3.17% (inactive)
18,COc1ccc2c(c1)CCC1C2CC[C@@]2(C)C1CC[C@@H]2NCCCCCCN1C(=O)CCC1=O (stereo partly drawn),2.32% (inactive)
19,CC1CN(S(=O)(=O)c2cccc3cnccc23)CCN1 (stereo not drawn),2.06% (inactive)

row,SMILES,"activity change, negative = inhibition"
1,COC1=C(OC)C(=O)c2ccccc2C1=O,1.06% (inactive)
2,CN(C)c1nc(N)c(C(=O)N=C(N)N)nc1Cl,1.2% (inactive)
3,NCCCCCCCCCCN,-0.308% (inactive)
4,COc1cccc(C(=O)NCCN2CCN(c3ccc(Cl)cc3)CC2)c1,-0.389% (inactive)
5,CN1CCc2ccccc2Cc2[nH]c3ccccc3c2CC1,1.71% (inactive)
6,CC(C)NCC(O)COc1cccc2ccccc12 (stereo not drawn),1.84% (inactive)
7,NC(N)=NC(=O)c1nc(Cl)c(N2CCCCCC2)nc1N,1.91% (inactive)
8,O=C(Nc1ccccc1)c1cc([N+](=O)[O-])ccc1Cl,1.06% (inactive)
9,Cn1cc(C2=C(c3ccc(Cl)cc3Cl)C(=O)NC2=O)c2ccccc21,1.32% (inactive)
10,CCCCCCCC/C=C\CCCCCCCC(=O)NCCO,-0.835% (inactive)
11,C[C@@H](CN1CCC(Cc2ccccc2)CC1)[C@@H](O)c1ccc(O)cc1,0.308% (inactive)
12,Oc1cc2c(cc1O)CN(C(=S)NCCc1ccc(Cl)cc1)CCC2,-0.572% (inactive)
13,O=C(CCCCCN1CCN(c2ccccc2-c2ccccc2)CC1)NC1CCCc2ccccc21 (stereo not drawn),0.806% (inactive)
14,COC(=O)c1c(C)[nH]c(C)c1C(=O)c1ccccc1Cc1ccccc1,-0.461% (inactive)
15,CC(C)NC[C@H](O)COc1cccc2[nH]ccc12,0.566% (inactive)
16,OC[C@H]1O[C@@H](n2cnc3c(NC4CCCCC4)ncnc32)[C@H](O)[C@@H]1O,0.12% (inactive)
17,O=C(/C=C/c1ccc(O)c(O)c1)OCCc1ccccc1,3.9% (inactive)
18,CCCCCCCCCCCCCCCC(=O)OC(CC(=O)O)C[N+](C)(C)C (stereo not drawn),2.46% (inactive)
19,COc1cccc(OC)c1OCCNCC1COc2ccccc2O1 (stereo not drawn),2.43% (inactive)
